Screens as filed in PubChem BioAssay.
In the library only some 21% were active in any assay of this set; here they are far more common.
Gal4-VP16 FLuc – counter-screen for ROR gamma inhibitors: Gal4-VP16 reporter; Drosophila S2 Gal4-VP16 UAS-luciferase, luminescence, 20 h; AID 2546; Potency, µM (series often up to 53.6 µM), inactives show top-dose activity, negative = inhibition, most hits filed as inhibitors; 310,000 tested, 3.5% active;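 also: Gal4-VP16 expression switched on by copper sulfate through the metallothionein promoter; potency is read from the fitted curve at half-maximal effect; nearly all actives have a fitted effect of over 50% in size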
ELG1 DNA repair – blocks ELG1-dependent DNA repair in HEK293T cells. HEK293T ELG1-luciferase reporter, luminescence, 16 h; DNA damage induced by 5-fluorouridine. Potency, µM (series often up to 46.1 µM), inactives show top-dose activity change, negative = inhibition, usual class: inhibitors. 330,000 tested, 2.3% active. AID 504467; also: potency is read from the fitted curve at half-maximal effect; nearly all actives have a fitted effect of over 55% in size
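HEK293T cells expressing luciferase-tagged ELG1 (2,000/well) received 5-Fluorouridine plus compound or DMSO for 16 hr at 37 °C. Luciferase was read by ONE-Glo luminescence after 30 min at room temperature.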
RORgamma inh – inhibitors of mouse ROR gamma transcriptional activity; P51450; Drosophila S2 Gal4-RORgamma UAS-luciferase reporter, 20 h; Potency, µM (doses to about 53.6 µM), for the others: at the top dose activity change, negative = inhibition, most hits filed as inhibitors; 310,000 tested, 5.4% active; also: potency is read from the fitted curve at half-maximal effect; nearly all actives have a fitted effect of over 60% in size
Target sequence (P51450 whole entry, looked up, the tested form may be a part): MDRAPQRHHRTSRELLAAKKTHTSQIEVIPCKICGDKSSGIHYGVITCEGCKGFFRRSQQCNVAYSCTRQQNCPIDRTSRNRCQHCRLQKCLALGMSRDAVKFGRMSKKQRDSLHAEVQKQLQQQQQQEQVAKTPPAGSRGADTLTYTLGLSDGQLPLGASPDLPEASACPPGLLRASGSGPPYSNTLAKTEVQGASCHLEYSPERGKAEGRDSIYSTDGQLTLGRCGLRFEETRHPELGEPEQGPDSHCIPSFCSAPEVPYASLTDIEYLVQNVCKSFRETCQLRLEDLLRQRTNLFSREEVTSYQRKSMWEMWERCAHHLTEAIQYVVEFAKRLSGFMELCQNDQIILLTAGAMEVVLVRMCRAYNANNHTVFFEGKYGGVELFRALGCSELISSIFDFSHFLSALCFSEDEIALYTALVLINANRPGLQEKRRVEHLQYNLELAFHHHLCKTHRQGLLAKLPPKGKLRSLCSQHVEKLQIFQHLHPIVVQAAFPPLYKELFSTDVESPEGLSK
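In this cell-based reporter format, copper sulfate (700 uM final) drives Gal4–ROR gamma fusion expression from a metallothionein promoter in Drosophila Schneider cells; compounds preincubated 1 hr, reporter read after 20 hr at ambient temperature.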
DT40 TDP1 no CPT – qHTS for Inhibitors of human tyrosyl-DNA phosphodiesterase 1 (TDP1): qHTS in cells in absence of CPT. DT40 Tdp1-/- hTDP1 cells, no CPT, ATP luminescence, 48 h. Potency, µM (titrated, usually from 46.2 µM), for the others: at the top dose activity change, negative = growth inhibition, actives largely listed as inhibitors. 420,000 tested, 15% active; also: potency is read from the fitted curve at half-maximal effect; nearly all actives have a fitted effect of over 55% in size
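A cellular qHTS used chicken DT40 cells lacking endogenous Tdp1 but carrying stably transfected human TDP1. Compounds were applied without camptothecin, and cell growth kinetics were judged by ATP-dependent luminescence after ≥48 hr.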
DT40 TDP1 CPT – growth inhibition of DT40 Tdp1-/-;hTDP1 cells with camptothecin (screen for TDP1 inhibitors); 420,000 tested, 12% active; chicken DT40 Tdp1-/-;hTDP1 cells + 20 nM CPT, ATP luminescence, 48 h; Potency, µM (top dose mostly 46.2 µM), for inactives: at the highest dose activity change, negative = growth inhibition, usual class: inhibitors; also: potency is read from the fitted curve at half-maximal effect; nearly all actives have a fitted effect of over 55% in size
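Chicken DT40 Tdp1-/- cells complemented with human TDP1, 400 cells/well, exposed to compounds plus 20 nM camptothecin for at least 48 h at 37 C; viability read as ATP content by CellTiter-Glo luminescence.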
IL1B secr inh – inflammasome signaling inhibition, IL-1 beta readout; THP-1 LPS/ATP IL-1B secretion, AlphaLISA, 16 h; active compounds read low; activity change, % at 57.5 µM; 360,000 tested, 4.7% active; in the data active = activity change below about -50%; inconclusive = mostly about -30% to -49%
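THP-1 cells pretreated 1 hr with compounds (up to 57.5 uM final), then stimulated with LPS (250 ng/mL final) plus ATP (1.25 mM final); secreted IL-1B measured by AlphaLISA after 16 hr, decreased signal indicating inhibition.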
* marks the source's active call; other numbers are inactive results; i = inactive; ? = inconclusive; · = no result shown; ! = a repeat was not active; [ ] = remark or other dose. Unless noted, calls follow the shape of the dose curve; as a rule, active = well fitted curve in the direction sought with a large enough effect; inconclusive = small, poorly fitted or top-dose-only effect, or another doubt; inactive = no such curve, though single readings can be large; an effect the other way counts as inactive or inconclusive. % is scaled to controls: 0 for no effect and ±100 for the full control effect.

SMILES	Gal4-VP16 FLuc	ELG1 DNA repair	RORgamma inh	DT40 TDP1 no CPT	DT40 TDP1 CPT	IL1B secr inh
CC(C)(C)OC(=O)C[C@@H]1C/C=C\C[C@@H](CC(=O)N(CCO)Cc2ccccc2)C(=O)N[C@H](C(C)(C)C)COC1=O	·	?	·	?	21µM*	14
COc1cc(NC(=O)Cn2c(C)cc(C)c(C#N)c2=O)cc(OC)c1	·	·	·	2%	1%	·
COc1ccc(C(C)(C)C)cc1NC(=O)C1C2C=CC(C2)C1C(=O)O (configuration not stated)	1%	0%	-24%	?	-24%	0
COc1ccccc1-n1c(-c2ccccc2)c[n+]2c1CCc1ccccc1-2	8.9µM*	3.3µM*	?	0.013µM*	0.33µM*	-99*!
COc1cc(CNC(=O)c2nc(Cn3nc(C)c(Br)c3C)no2)cc(OC)c1	-10%	-1%	-4%	?	29µM*	-71*
COc1ccc(C2CC(=O)c3c(O)cc(O)cc3O2)cc1O (configuration not stated)	11%	·	9%	?	-6%	-7
CC=C1COC(C(=O)NCCOCCO)(C(F)(F)F)C=C1C=C(C)C (configuration not stated)	-10%	·	-25%	·	·	·
c1ccc(-c2nc(NCc3ccco3)c3ccccc3n2)nc1	2.8µM*	7.3µM*	1.3µM*	2.6µM*	2.6µM*	97
Cc1ccc(C(=O)n2c(=S)nc3ccccn32)cc1	?	?	1.6µM*	·	·	·
O=C1C2CC=CCC2C(=O)N1c1ccc(OCC(O)Cn2nnc3ccccc32)cc1 (configuration not stated)	2%	?	25%	23µM*	?	50
COCCn1c(C)cc(C(=O)CN2C(=O)C(=O)N(CCC3=CCCCC3)C2=O)c1C	·	·	·	?	-24%	25
COc1ccc(/C=C2\SC(=O)N(CCNC(=O)C3=COCCO3)C2=O)cc1	·	?	·	1.3µM*	1.3µM*	15
O=C(N/N=C/c1ccccc1[N+](=O)[O-])c1ccncc1	13%	?	23%	9%	-16%	11
O=[N+]([O-])c1cccc(OCCCN2CCC(Cc3ccccc3)CC2)c1	·	·	·	?	?	-73*
FC(F)(F)c1ccc(C2[C@H]3CN(CC4CCCCC4)[C@H](c4ccccc4)C34CC2(c2cccnc2)C4)cc1 (some centres not stated)	7%	11%	-24%	16µM*	?	-4
CCN(CC)S(=O)(=O)c1ccc(C)c(NC(=O)CNc2cccc(S(=O)(=O)N3CCCC3)c2)c1	·	?	·	13µM*	18µM*	3
C/C(=C\C(=O)O)C(=O)Nc1nccs1	6%	3%	-1%	-10%	3%	6
CCC(=O)N1CCc2cc(S(=O)(=O)CCC(=O)Nc3nc(C)cs3)ccc21	-11%	-25%	0%	?	?	-58*
CCCN(CC(=O)Nc1ccccc1C)C(=O)Cc1cccs1	·	13%	·	22%	-13%	-7
Cc1ccc2[nH]c(CCN(C)C)c(CN3CCOCC3)c2c1	·	?	·	?	21µM*	-24
Oc1ccccc1-c1n[nH]c(=S)n1Cc1ccccc1	-28%	-5%	11µM*	-8%	8%	7
COc1ccc(CCNC(=O)c2nn(C)c3c2CS(=O)(=O)c2ccccc2-3)cc1OC	-1%	-6%	-5%	?	-1%	6
CC(O)(c1ccc(F)c(F)c1)c1nc(-c2ccc(F)c(Cl)c2)cs1 (configuration not stated)	·	·	·	?	?	-18
CC(C)CC1NC(=O)C(CC(C)C)N(CO)C1=O (configuration not stated)	·	·	·	-2%	-1%	24
Cc1csc(NC(=S)NC(=O)c2ccccc2)n1	3.2µM*	?	2µM*	18µM*	?	19
SMILES	Gal4-VP16 FLuc	ELG1 DNA repair	RORgamma inh	DT40 TDP1 no CPT	DT40 TDP1 CPT	IL1B secr inh
Cc1ccc(Nc2c(-c3ccccn3)nc3cccc(C)n23)cc1	?	?	4.5µM*	2.1µM*	2.6µM*	?
COc1ccccc1CN(Cc1nc2ccccc2c(=O)[nH]1)C(=O)Nc1cccc(C)c1	6%	?	7.1µM*	3.7µM*	3.3µM*	-5
CCN(CC)C(=O)Cn1cc(C(=O)C2CC2)c2ccccc21	-8%	2%	10%	-2%	3%	13
Cc1ccnn1CCC(=O)N1CCCC(Nc2ccc(C(C)C)cc2)C1 (configuration not stated)	·	·	·	16µM*	21µM*	33
Nc1c(C(=O)O)sc2nc3c(cc12)CCCC3	-9%	14%	-22%	-11%	3%	55
O=C(/C=C/c1ccccc1[N+](=O)[O-])OCC(=O)N1CCN(c2ccccc2)CC1	·	·	·	?	21µM*	3
COc1ccc(C2CC(c3ccccc3)Oc3c(C)ccc(C)c32)cc1 (configuration not stated)	1%	·	7%	·	·	·
NC(=O)c1ccc(NC(=O)COC(=O)CCC2CCCCC2)cc1	·	?	·	-2%	10%	13
Cc1ccc(C(=O)c2oc3ccccc3c2NC(=O)Cc2coc3c(C)c(C)ccc23)cc1	·	·	·	-5%	-2%	·
COc1ccc(CCn2c(C(C)C)nc3oc4ccccc4c(=O)c3c2=O)cc1	-5%	?	-17%	29µM*	?	-8
COc1cc(CCCN2CCNC[C@@H]2Cc2ccc(O)cc2)cc(OC)c1OC	·	?	·	-10%	-32%	12
CNc1nc(-c2cccnc2)nc2ccccc12	?	·	4%	?	?	·
NC(=O)c1cc(S(=O)(=O)N2CCCC2)ccc1OCCOc1ccccc1F	·	11%	·	-3%	-4%	-14
O=C(NC1CCCCC1)C(c1ccco1)N(C(=O)c1csnn1)C1CCCC1 (configuration not stated)	-4%	-1%	7%	16µM*	?	0
Cc1cccc(NC(=S)N(CCc2nc3cc(C)c(C)cc3[nH]2)Cc2cccnc2)c1	-15%	-21%	?	-16%	0%	3
Cn1c(=O)n(Cc2ccccc2Cl)c(=O)c2c1nc1n2CCN1c1ccccc1	·	·	·	-28%	-7%	·
O=C(NNC(=S)Nc1ccc(Br)cc1)c1ccc(N2CCOCC2)c([N+](=O)[O-])c1	13µM*	-1%	13µM*	?	-26%	-3
CCN1CCN(C(c2ccccc2OC)c2nnnn2C2CCCCC2)CC1 (configuration not stated)	0%	8%	22%	-22%	4%	-2
